An excerpt weighted towards active compounds, which were near 12% of everything screened.
BAZ2B block: BAZ2B (human) inhibition; AlphaScreen BAZ2B-H3K14Ac peptide displacement; Potency, µM (titrated, usually from 114 µM), inactives show at the highest dose activity change, negative = inhibition, hits mostly inhibitors; hit rate 4.4% among 360,000; also: % is scaled to controls: 0 for no effect and ±100 for the full control effect; nearly all actives have a fitted effect of over 60% in size
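In this displacement format the biotinylated H3(5-23) peptide acetylated at Lys14 serves as ligand at 50 nM, with BAZ2B at 50 nM in PBS pH 7.4 containing 0.01% Tween-20. Donor and acceptor beads are 10 ug/mL final.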
G9a inh: G9a (human) methyltransferase inhibition; Q96KQ7; G9a H3K9 monomethylation, AlphaScreen, 2 h; Potency, µM (highest dose often 102 µM), for inactives: at the highest dose activity, negative = inhibition, usual class: inhibitors; hit rate 8.8% among 350,000; AID 504332; also: % is scaled to controls: 0 for no effect and ±100 for the full control effect; nearly all actives have a fitted effect of over 75% in size
Target sequence (Q96KQ7 913-1193 limits assumed): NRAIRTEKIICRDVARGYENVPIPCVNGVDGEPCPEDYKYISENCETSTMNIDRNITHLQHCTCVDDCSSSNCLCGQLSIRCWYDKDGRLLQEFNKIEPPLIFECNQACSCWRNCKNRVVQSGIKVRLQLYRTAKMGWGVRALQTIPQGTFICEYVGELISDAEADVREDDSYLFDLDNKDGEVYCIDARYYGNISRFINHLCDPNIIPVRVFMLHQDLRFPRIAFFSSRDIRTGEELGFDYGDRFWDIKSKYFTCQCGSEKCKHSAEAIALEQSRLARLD
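Using a bead-based AlphaScreen, monomethylated H3K9 product from 2 h room-temperature reactions (G9a 20 nM, peptide 500 nM, SAM 20 uM) was detected with 0.5 ug/mL rabbit anti-H3K9me1 antibody.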
L3MBTL1 block: L3MBTL1 (human) inhibition. Q9Y468. AlphaScreen L3MBTL1–H3K9me1 peptide binding. Potency, µM (highest dose often 57.1 µM), without a hit: at the highest dose activity, negative = inhibition, most hits filed as inhibitors. hit rate 0.66% among 230,000; also: % is scaled to controls: 0 for no effect and ±100 for the full control effect; nearly all actives have a fitted effect of over 60% in size
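Read-out is AlphaScreen signal from streptavidin donor and nickel chelate acceptor beads (10 ug/mL final each) bridging L3MBTL1 (50 nM) and biotinylated K9-monomethylated H3(1-15) peptide (75 nM), after 30 min compound exposure at room temperature.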
HP1b binding inh: HP1-beta chromodomain-methylated histone interaction inhibition. P83916. AlphaScreen HP1-beta / biotin-H3K9me3 peptide binding. Potency, µM (series often up to 114 µM), for the others: at the top dose activity change, negative = inhibition, hits mostly inhibitors. hit rate 0.56% among 390,000; also: nearly all actives have a fitted effect of over 70% in size
Target sequence (P83916 whole entry, looked up): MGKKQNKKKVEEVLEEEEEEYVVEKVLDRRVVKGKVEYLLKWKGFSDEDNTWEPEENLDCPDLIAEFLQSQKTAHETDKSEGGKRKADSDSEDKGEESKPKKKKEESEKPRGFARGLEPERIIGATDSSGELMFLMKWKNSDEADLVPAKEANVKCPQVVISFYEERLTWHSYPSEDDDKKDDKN
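Compound inhibition of the preformed complex between 50 nM HP1-beta and 50 nM biotinylated H3K9me3 peptide was read by AlphaScreen. Buffer was PBS pH 7.4 with 0.01% Tween-20. Incubations ran 30 min at room temperature, with 10 ug/mL donor/acceptor beads.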
JMJD2A Tudor inh: inhibitors of human JMJD2A Tudor domain. O75164. hit rate 4.4% among 390,000. AID 504339. AlphaScreen JMJD2A-Tudor / H3K4me3 peptide binding. Potency, µM (doses to about 114 µM), inactives show top-dose activity change, negative = inhibition, hits mostly inhibitors; also: % is scaled to controls: 0 for no effect and ±100 for the full control effect; nearly all actives have a fitted effect of over 50% in size
Sfp PPTase inh: inhibitors of Bacillus subtilis Sfp phosphopantetheinyl transferase. AID 1490. hit rate 3.5% among 310,000. Potency, µM, for the others: largest response in the series, negative = inhibition, usual class: inhibitors. Q9F4F7. Biochemical Sfp PPTase activity, qHTS;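 also: the enzyme is Sfp with the accession as filed and its product quenches rhodamine fluorescence; 0% = enzyme reaction without inhibitor and -100% = no enzyme wells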
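After 15 min at room temperature with compound, 15 nM Sfp received 5 uM rhodamine-CoA plus 12.5 uM BHQ-2-ybbR (50 mM Hepes pH 7.6, 10 mM MgCl2). Rate came from the fluorescence difference over 30 min, ex 525/em 598 nm.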
* = called active by the depositor; ! = a repeat was not active; [ ] = dose if it differs, or a comment. Calls follow the shape of the dose curve; as a rule, active = well fitted curve in the direction sought with a large enough effect; inconclusive = small, poorly fitted or top-dose-only effect, or another doubt; inactive = no such curve, though single readings can be large; an effect the other way counts as inactive or inconclusive. Potency is read from the fitted curve at half-maximal effect.

`COc1ccccc1N1CCN(S(=O)(=O)c2c(C)sc3ncn(CC(=O)Nc4ccc(C(C)C)cc4)c(=O)c23)CC1` gave BAZ2B block 3%, G9a inh -32%[59 µM], HP1b binding inh 23% and JMJD2A Tudor inh -7%.
For CCN(CC)CCOC(=O)C(c1ccccc1)C1CCCCC1 (stereo not given) the results were G9a inh -7%[2.33 µM], L3MBTL1 block -7%, HP1b binding inh 8%, JMJD2A Tudor inh -35% and Sfp PPTase inh 17%.
For COC(=O)c1ccc2c(=O)n(CCCCCC(=O)N3CCN(c4ccccc4)CC3)c(=O)[nH]c2c1 the results were BAZ2B block 3%, G9a inh -7%, HP1b binding inh -25%, JMJD2A Tudor inh 56µM* and Sfp PPTase inh -8%.
Cc1cc(/C=C2\SC(=S)NC2=O)c(C)n1-c1ccccc1 was read as BAZ2B block inconclusive, G9a inh 45µM*, L3MBTL1 block -1%, HP1b binding inh -20%, JMJD2A Tudor inh 14µM* and Sfp PPTase inh -26%.
Screening O=C(CSc1ncn[nH]1)NNC(=O)c1ccccc1 returned BAZ2B block 5%, G9a inh 9%[0.501 µM], L3MBTL1 block 8%, HP1b binding inh 37% and JMJD2A Tudor inh 7.9µM*.
COc1ccccc1N1CCN(C(=O)c2ccccc2SCC(=O)NCc2ccco2)CC1 was read as BAZ2B block -4%, G9a inh 50µM*, L3MBTL1 block -2%, HP1b binding inh 19% and JMJD2A Tudor inh -22%.
For Cc1ccccc1OCc1nnc(SCc2cc(=O)c3cccc(F)c3[nH]2)n1C the results were BAZ2B block 4%, G9a inh 3%[59 µM], HP1b binding inh 33%[57 µM] and JMJD2A Tudor inh -1%.
For Cc1ccc2cc(C#N)c(N3CCCC3)nc2c1C the results were BAZ2B block 102%, G9a inh inconclusive, L3MBTL1 block 20%, HP1b binding inh 373%, JMJD2A Tudor inh 163% and Sfp PPTase inh 20µM*.
Screening CCc1ccc(NC(=O)CC2C(=O)N(c3cccc(OC)c3)C(=O)N2C2CCCC2)cc1 (stereo not given) returned BAZ2B block inconclusive, G9a inh 7.9µM*, HP1b binding inh 0% and JMJD2A Tudor inh -31%.
CCCCCCCc1cc2c(cn1)=C(OC)C(C)(OC(C)=O)C(=O)C=2Cl (stereo not given) was read as Sfp PPTase inh 20%.
Screening CCCCN(C)CC(O)Cn1cc(/C=C/C(=O)c2ccc(OCC)cc2)c2ccccc21 (stereo not given) returned BAZ2B block inconclusive, G9a inh 50µM*!, HP1b binding inh inconclusive, JMJD2A Tudor inh 50µM* and Sfp PPTase inh 45µM*.
Cc1cccc(-c2nc(CN3CCN(C(=O)C4CCCO4)CC3)cs2)c1 (stereo not given) was read as BAZ2B block -37%, G9a inh 71µM*, HP1b binding inh 4%, JMJD2A Tudor inh -18% and Sfp PPTase inh 10%.
For CCOC(=O)Cn1c(=O)n(C2CCCCC2)c2nc(-c3ccc(Cl)cc3)nc(C(N)=O)c21 the results were BAZ2B block 3%, G9a inh -2%[59 µM], HP1b binding inh 32%[57 µM] and JMJD2A Tudor inh 4%.
CCS(=O)(=O)n1nc(-c2ccc(Cl)cc2)nc1SC was read as BAZ2B block 26%, G9a inh 7%[59 µM], L3MBTL1 block 3%, HP1b binding inh 92%, JMJD2A Tudor inh 38% and Sfp PPTase inh 56µM*.
Screening S=c1[nH]nc(-c2ccc3ccccc3n2)n1-c1ccccc1 returned BAZ2B block -1%, G9a inh 1.6µM*, L3MBTL1 block 0%, HP1b binding inh 27%, JMJD2A Tudor inh inconclusive and Sfp PPTase inh -5%.
`COc1cccc(CN2CCN(C(=O)c3cccs3)CC2)c1OC` gave G9a inh -3%[59 µM], L3MBTL1 block 0%, HP1b binding inh 14%, JMJD2A Tudor inh -13% and Sfp PPTase inh 10%.
`COC(=O)[C@H](C)NC(=O)c1cc2c(cn1)[nH]c1ccccc12` gave BAZ2B block inconclusive, G9a inh 1.4µM*, HP1b binding inh inconclusive, JMJD2A Tudor inh 40µM* and Sfp PPTase inh 8.9µM*.
COc1cc(-c2nn3c(-c4cc(-c5ccccc5)n[nH]4)nnc3s2)cc(OC)c1OC was read as HP1b binding inh 1%[57 µM] and JMJD2A Tudor inh -23%[57.1 µM].
For COc1ccc(-c2cc(-c3ccccc3)no2)cc1 the results were BAZ2B block 10%, G9a inh 6%[2.33 µM], L3MBTL1 block 18%, HP1b binding inh 38% and JMJD2A Tudor inh 1%.
`OCCNCCSc1ccc(Cl)cc1` gave BAZ2B block 56µM*, G9a inh 50µM*, L3MBTL1 block 11%, HP1b binding inh -27%, JMJD2A Tudor inh 22µM* and Sfp PPTase inh -8%.
Screening COc1cccc(-c2nc3c(c(SCC(=O)Nc4cc(C)ccc4C)n2)Cc2c(CO)cnc(C)c2O3)c1 returned BAZ2B block -32%, G9a inh -26%[59 µM], HP1b binding inh 13% and JMJD2A Tudor inh -5%.
CCN1CC2=C(OC(N)=C(C#N)C2c2cccs2)/C(=C\c2cccs2)C1 (stereo not given) was read as BAZ2B block 35µM*, G9a inh 45µM*, HP1b binding inh inconclusive, JMJD2A Tudor inh inconclusive and Sfp PPTase inh inconclusive.
Screening O=C(COc1ccccc1Cl)Nc1ccc(C(=O)O)cc1NC(=O)COc1ccccc1Cl returned BAZ2B block -5%, G9a inh 0%[12.7 µM], HP1b binding inh 1%, JMJD2A Tudor inh -12% and Sfp PPTase inh 2%.
Cc1[nH]c2ccccc2c1C(C[N+](=O)[O-])c1ccco1 (stereo not given) was read as BAZ2B block inconclusive, G9a inh 50µM*, HP1b binding inh -8%, JMJD2A Tudor inh inconclusive and Sfp PPTase inh -7%.
`CC(Sc1n[nH]c(=O)[nH]c1=O)C(=O)OCc1ccccc1` (stereo not given) gave BAZ2B block 10%, G9a inh inconclusive, HP1b binding inh 27%, JMJD2A Tudor inh -11% and Sfp PPTase inh 79µM*.
Cc1ccc2c(CC(=O)Nc3c(C(=O)Nc4cccc(Cl)c4)oc4ccccc34)coc2c1C was read as BAZ2B block -1%, G9a inh -26%[59 µM], HP1b binding inh 29% and JMJD2A Tudor inh 1%.
CCOC(=O)CN(Cc1cc(OC)cc(N(C)C)c1OC)C(=O)C1CC(CO[Si](C)(C)C(C)(C)C)=CN1C(=O)OC(C)(C)C (stereo not given) was read as HP1b binding inh -16%, JMJD2A Tudor inh inconclusive and Sfp PPTase inh -1%.
Screening COCCCNc1ncnc2c1c(-c1ccccc1)cn2-c1ccc(C)c(Cl)c1 returned BAZ2B block -4%, G9a inh -6%[59 µM], HP1b binding inh 57% and JMJD2A Tudor inh -17%.
